Source: PubChem (several laboratories)
CYP2C19 activ: activators of human cytochrome P450 2C19 | recombinant CYP2C19, luciferin-H EGE luminescence; hits give high values; 0 = fully inhibited enzyme, 1 = untreated enzyme | P33261 | 96,000 tested, under 10 active | activation factor at 5 µM;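 active = activation factor of at least 2 at 5 µM in the primary screen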
PostGolgi ctrl: inhibits growth of the yeast control strain | efflux-deficient yeast background strain, growth absorbance A615, 16 h | inhibition, % at 10 µM | actives 5% (n = 98,000) | AID 738
CYP2C9 act: CYP2C9 (human) activation | activation factor at 5 µM | P11712 | recombinant CYP2C9, luciferin-H conversion, luminescence; hits give high values; factor 1 = untreated enzyme, 0 = blocked | actives 1.4% (n = 96,000);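 active = activation factor of 2 or more for CYP2C9 at a 5 µM dose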
Target sequence (P11712 whole entry, looked up): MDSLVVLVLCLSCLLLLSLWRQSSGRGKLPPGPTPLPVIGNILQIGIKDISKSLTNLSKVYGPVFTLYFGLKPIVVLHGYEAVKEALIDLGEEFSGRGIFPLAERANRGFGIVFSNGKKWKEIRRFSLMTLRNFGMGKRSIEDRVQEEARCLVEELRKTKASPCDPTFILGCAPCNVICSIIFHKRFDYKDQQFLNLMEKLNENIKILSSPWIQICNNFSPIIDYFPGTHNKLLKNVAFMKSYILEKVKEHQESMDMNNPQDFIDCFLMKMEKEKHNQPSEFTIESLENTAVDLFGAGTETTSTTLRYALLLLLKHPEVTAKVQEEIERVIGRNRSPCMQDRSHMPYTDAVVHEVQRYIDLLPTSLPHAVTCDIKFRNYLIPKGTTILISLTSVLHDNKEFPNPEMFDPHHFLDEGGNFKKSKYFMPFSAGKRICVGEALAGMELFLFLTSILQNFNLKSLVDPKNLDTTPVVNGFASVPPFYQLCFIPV
CYP2C9 inh: human CYP2C9 inhibition. P11712. CYP2C9 Supersomes, luciferin-H conversion, luminescence. inhibition, % at 5 µM. actives 20% (n = 96,000). AID 777;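 active = blocking of liver enzyme CYP2C9 beyond about 50% at 5 µM, limit read from the data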
PostGolgi yeast: growth inhibition of a yeast mutant, post-Golgi transport screen; post-Golgi transport phenotypic cell assay; AID 739; inhibition, % at 10 µM; actives 0.9% (n = 98,000);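 also: yeast cells grown in 1536-well plates; yeast grown about 18 h at 30C before absorbance read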
CYP2C19 inh: blocks human cytochrome P450 2C19. actives 21% (n = 96,000). inhibition, % at 5 µM. CYP2C19 Supersomes, luciferin-H EGE luminescence, 30 min;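 active = CYP2C19 inhibition above a set limit at 5 µM in the primary screen, cut at about 50% in these data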
Hits are given with their value; – = inactive; · = no result shown. Hits are enriched below; roughly 32% of the tested compounds scored in any of these assays. Rule as the data show it, unless noted: active = inhibition above about 30%; inactive = the rest.

SMILES	CYP2C19 activ	PostGolgi ctrl	CYP2C9 act	CYP2C9 inh	PostGolgi yeast	CYP2C19 inh
CCOc1cc(-c2cn(S(=O)(=O)c3cccc4nsnc34)nc2N)cc(OCC)c1OCC	–	–	–	–	–	–
COc1ccc(NS(=O)(=O)c2ccc3c(c2)n(C)c(=O)n3C)cc1	–	–	–	74	–	–
CC(=O)Oc1ccccc1-c1nc(C)nc(N(C)C(C)=O)n1	–	–	–	–	–	–
CC1=NN(C(=O)c2ccc(C)cc2)C(O)(C(F)(F)OC(F)(F)F)C1 (stereo unspecified)	–	–	–	–	–	–
CCCCN(C)C(=O)c1sc2ncn(CC)c(=O)c2c1C	–	–	–	–	–	–
CCc1cc2c(=O)n(C(C)C(=O)OC3CCCCC3)cnc2s1 (stereo unspecified)	–	–	–	–	–	–
CCOc1ccc2nc(NC(=O)C3CCN(c4cnccn4)CC3)sc2c1	–	–	–	–	–	–
O=C(C1CCCN(Cc2ccccc2)C1)N1CCCCC1 (stereo unspecified)	–	–	–	–	–	–
CCc1nnc(NC(=O)CC(CN(C)S(=O)(=O)c2ccccc2)c2ccccc2)s1 (stereo unspecified)	–	–	–	–	–	–
CN(C)/C=N/c1c(C(=O)NCc2ccccc2)nnn1Cc1ccccc1	–	–	–	–	–	–
COc1ccc(-n2nc(C(=O)Nc3ccc4c(c3)OCO4)c3ccccc3c2=O)cc1	–	–	–	79	–	–
O=C(Oc1ccc2[nH]cc(CCN3C(=O)c4ccccc4C3=O)c2c1)c1ccco1	–	–	–	76	–	–
CC1(C)Cc2c(c(-c3ccco3)[nH]c(=O)c2C#N)CS1	–	–	–	–	–	–
O=c1[nH]cnc2c1cnn2Cc1ccccc1	–	–	–	–	–	–
Cc1c(C(=O)N2CCCCCC2)oc2ccccc12	–	–	–	–	–	91
CCC(Sc1nc2sc(C(=O)OC)c(C)c2c(=O)n1N)C(=O)NCC1CCCO1 (stereo unspecified)	–	–	–	93	–	94
COc1cccc(N2CCN(Cc3ccsc3)CC2)c1	–	–	–	50.4	–	90.7
Fc1ccccc1Cn1nnc2c(NCCc3ccccn3)ncnc21	–	–	–	–	–	–
O=C(CNC(=O)c1ccc(Cl)cc1)NCCCn1ccnc1	–	–	–	79	–	85
CCOC(=O)c1c(NC(=O)CSc2nnc(Cc3ccccc3)o2)sc(C(C)=O)c1C	–	–	–	52	–	–
CSc1nc(N2CCOCC2)c2c(c1C#N)CC(C)(C)OC2	–	–	–	96.8	–	60.8
COc1cccc(C2=NOC(C(=O)NCc3ccccn3)C2)c1 (stereo unspecified)	–	–	–	–	–	–
CC1(C)Cc2c(c(-c3ccccc3)[nH]c(=O)c2C#N)CS1	–	–	–	–	–	–
O=C1C(c2ccc(F)cc2)N(CC2COc3ccccc3O2)C(=O)CN1C1CCCCC1 (stereo unspecified)	–	–	–	–	–	–
c1ccc2c(c1)CCN(c1nc3ccccc3n3cnnc13)C2	–	43.5	–	–	–	–
SMILES	CYP2C19 activ	PostGolgi ctrl	CYP2C9 act	CYP2C9 inh	PostGolgi yeast	CYP2C19 inh
Cc1ccc(C)c(C(=O)CSc2n[nH]c(C)n2)c1	–	–	–	–	–	57
O=c1cc(O)n(-c2ccc(F)cc2)c(=S)[nH]1	–	–	–	–	–	–
CCC1=NC(c2ccccc2Cl)N(O)C1(C)C (stereo unspecified)	–	–	–	–	–	–
CCOC(=O)CNC(=O)CSc1ncnc2c1cnn2-c1ccc(OC)cc1	–	–	–	–	–	–
CCOC(=O)CSc1nc2cc(C(=O)OC)ccc2c(=O)n1CCN1CCOCC1	–	–	–	–	–	69
COc1ccc(-c2nc(CS(=O)CC(=O)N3CCCC3)c(C)o2)cc1 (stereo unspecified)	–	–	–	71	–	–
COc1cccc(C2/C(=C(/O)c3cnn(-c4ccccc4)c3C)C(=O)C(=O)N2CCN(C)C)c1 (stereo unspecified)	·	–	·	·	–	·
COc1cccc(CN(CC2CCCO2)S(=O)(=O)c2ccc(S(=O)(=O)NCC3CCCO3)cc2)c1OC (stereo unspecified)	–	–	–	–	–	–
O=C(O)COc1ccc2c(-c3ccccc3)cc(=O)oc2c1	–	·	–	–	·	–
CCCCS/C(N)=N/N=C/c1ccccc1O	–	–	–	82	–	88
COc1ccccc1NC(=O)CSc1nnc(-c2ccccn2)n1Cc1ccco1	–	–	–	77	–	–
CSCCC(C(=O)Nc1ccc2c(c1)OCO2)N1C(=O)c2ccccc2C1=O (stereo unspecified)	–	–	–	52.2	–	–
COCC(=O)N(Cc1ccccc1)c1ccccn1	–	–	–	–	–	–
CCOC(=O)CN(c1ccccn1)S(=O)(=O)c1ccccc1	–	–	–	–	–	–
O=c1c2sc3nc(N4CCOCC4)c4c(c3c2ncn1CCc1ccccc1)CCCC4	–	–	–	61	–	52
Cc1ccc(Cl)cc1N1CCN(C(=O)c2cn(C)c(=O)c3c2c2ccccc2n3C)CC1	–	57	–	96	–	86
C=CCn1c(SCC(=O)OCC)nc2cc(C(=O)NCc3ccco3)ccc2c1=O	–	–	–	54	–	–
O=C(CN(CCc1ccccc1)C(=O)CNS(=O)(=O)c1ccccc1)NCc1ccco1	–	–	–	–	–	–
COC(=O)c1ccc(OCCOc2ccccc2)cc1	–	–	–	54	–	67
CC(=O)c1c(C)[nH]c(C(=O)Nc2c(C)n(C)n(-c3ccccc3)c2=O)c1C	–	·	–	–	·	–
O=C(CN1CCCCC1)Nc1ccc(F)c(Cl)c1	–	–	–	–	–	80.9
COc1ccc(C2C(C(=O)c3ccco3)=C(O)C(=O)N2Cc2cccnc2)cc1OC (stereo unspecified)	–	33.8	–	–	–	–
CCOC(=O)c1cnc(SCC(=O)Nc2ccc(N3CCOCC3)cc2)nc1N	–	–	–	–	–	–
COc1ccccc1C1C(C#N)=C(N)Oc2cc(C)n(CCCn3ccnc3)c(=O)c21 (stereo unspecified)	–	–	–	100	–	90
CC(c1ccccc1)N1C(=O)c2ccccc2C1O (stereo unspecified)	–	–	–	–	–	66
COc1cc(C)c(S(=O)(=O)N2CCOCC2)cc1C(C)C	–	–	–	–	–	53
CC(=O)Nc1ccc(S(=O)(=O)NC2=C(N3CCN(Cc4ccccc4)CC3)C(=O)c3ccccc3C2=O)cc1	–	–	–	80	–	76
CC1(C)Cc2ccccc2C(N)=C1C#N	–	–	–	78	–	94
O=C(Cc1c(F)cccc1Cl)NCCCn1ccnc1	–	–	–	79	–	92
CCCCOC(=O)Cn1c2ccc(OC)cc2c2nc3ccccc3nc21	–	–	–	–	–	–
